Measurements published in PubChem BioAssay.
Inconclusive results are not listed. Calls of active or inactive are those of the source.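 How the source made its calls, unless noted: active means growth inhibition above 25% in both replicates, a cutoff set 3 SD above the mean; inconclusive means above 25% in only one replicate; inactive means the rest.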

Legend:
[1] = Her2 expression decrease, cell viability multiplex – SKBR3 breast tumor cells, AlphaScreen, ATP viability, primary screen (AID 461;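 active means Her2 level under about 52% in both replicate screens, with viability over 70% of control, limit read from the data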;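 on Her2 level: lower value means less Her2 protein in the cells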;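 on viability: percent of carrier control wells set as 100% viability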); settings: SKBR3 Her2 protein level, 18-24 h, measured here: SKBR3 viability, ATP luminescence, at 10 µM
[2] = target: Receptor tyrosine-protein kinase erbB-2 (Homo sapiens) (UniProt P04626); assay: as above; settings: 18-24 h, at 10 µM, stronger effect = lower value
[3] = reduced viability of SK-BR-3 breast cancer cells – cell-based, 24 h, human, pilot screen (AID 572;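 active means viability at or below 10% of carrier control in both of two separate runs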;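 further: compound exposure lasted between 18 and 24 h rather than exactly 24 h; 100% = carrier-treated control wells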); settings: SK-BR-3 viability, CellTiter-Glo luminescence, at 10 µM, stronger effect = lower value
[4] = HUVEC growth inhibition – cell-based, human, primary screen (AID 575;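 active means viability at or below 30% in both replicate assays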;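 further: 100% = median of untreated cell wells with 0.1% DMSO on each plate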); settings: HUVEC proliferation, CellTiter-Glo luminescence, 72 h; at 10 µM; stronger effect = lower value
[5] = H69AR cell proliferation blockers – human, duplicate replicates, primary screen (AID 580;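 active means viability at or under a set limit in both replicates, limit being median viability minus 3 SD, cut at about 48% in these data, passing the limit was not always enough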;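 further: 100% = mean luminescence of untreated wells and 0% = no signal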); settings: H69AR lung tumor cells viability, ATP luminescence, 72 h; at 10 µM; stronger effect = lower value
[6] = MRP1 drug-resistance reversers in H69AR cells – cell-based, doxorubicin co-treatment, pilot screen (AID 601;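 active means viability loss from added drug above about 55%, and viability with drug at most 40%, in both replicates, limit read from the data, passing the limit was not always enough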); settings: CellTiter-Glo, 72 h, at 10 µM; for differential viability (reversal): stronger effect = higher value
[7] = yeast transport mutant growth inhibition pilot in 384-well plates, post-Golgi transport modulator project (AID 636; in the data active means inhibition above about 31%); settings: absorbance 615 nm, about 18 h, stronger effect = higher value
[8] = growth suppression of yeast trafficking mutant, preliminary HTS, modulators of trafficking downstream of Golgi apparatus project, 1536-format plate, OD 615 nm (AID 637; in the data active means inhibition above about 30%); settings: yeast transport mutant growth, absorbance 615 nm, 18 h; stronger effect = higher value
[9] = S. cerevisiae growth inhibition in permissive medium (OD615), pilot counter-assay for S. cerevisiae lifespan shortening project, permissive growth control (AID 705); settings: OD615, 24 h, at 10 µM, stronger effect = higher value
[10] = S. cerevisiae growth inhibition in restrictive medium, OD615, pilot screen, restrictive growth control, yeast lifespan reduction project (AID 706;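 active means growth inhibition above a set limit, 3 SD over mean compound inhibition, in both replicates, cut at about 43% in these data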;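 further: modified DeaD lifespan yeast strain shifted to restrictive glucose medium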); settings: OD615, 48 h, at 10 µM, stronger effect = higher value
[11] = doxorubicin toxicity protection in MRP-1 cells – H69AR cells, CellTiter-Glo, duplicate, MRP-1 activator project, pilot screen (AID 807;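 active means viability increase at or above a cutoff of the median across tested compounds plus 3 SD, cut at about 8.5% in these data, passing the limit was not always enough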;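 further: compound pretreatment 18-22 h then 72 h combined with doxorubicin; 0% = doxorubicin alone and 100% = vehicle without doxorubicin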); settings: H69AR viability with doxorubicin, CellTiter-Glo luminescence; at 10 µM; stronger effect = higher value
[12] = viability of HCT116 without oncogenic beta-catenin – human colon tumor cells, pilot screen (AID 823;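 active means cell viability at or below a set limit in both duplicate runs, the limit being the all-compound median minus 4 SD, cut at about 23% in these data, passing the limit was not always enough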;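 further: 0% = wells killed by 20 µM Hyamine and 100% = untreated DMSO cell wells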); settings: HCT116 beta-catenin knockout viability, CellTiter-Glo, 60 h; at 10 µM; stronger effect = lower value
[13] = viability of PTEN-null HCT116 cells – cell-based, HCT116 clonal line, CellTiter-Glo, pilot screen (AID 824;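 active means viability at or below 27.92% in each of two runs, the all-compound median minus 4 SD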;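 further: 0% = 20 µM Hyamine control and 100% = vehicle cell control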); settings: HCT116 PTEN-deleted viability, 60 h, at 10 µM, stronger effect = lower value
[14] = RAM pathway blockade in budding yeast – dse1pr::URA3 reporter, 5-FOA selection, pilot screen (AID 869;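 active means inhibition over a set limit, the all-compound mean plus 3 SD, in both replicate runs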;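 further: 0% = DMSO wells with no growth and 100% = 10 µM 1-NA-PP1 with full growth; RAM network block rescues cells from 5-FOA so hits raise OD615 growth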); settings: S. cerevisiae dse1pr::URA3 5-FOA growth, OD615, 2 d; at 10 µM; stronger effect = higher value; strain carries analog-sensitive mutant Cbk1 kinase
[15] = RAM signaling pathway blockade in yeast – S. cerevisiae, Pdr1DBD-CYC8 efflux-inhibited sensitized strain, primary screen (AID 1298;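 active means RAM network inhibition above 8.4% in each of two replicates, 3 SD over the compound average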;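 further: 0% = DMSO untreated cells without growth and 100% = 10 µM 1-NA-PP1 full growth; higher means more yeast growth rescued from 5-FOA killing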); settings: S. cerevisiae cbk1-as DSE1-URA3 strain, 5-FOA growth OD615, 2 d; at 50 µM; stronger effect = higher value
[16] = H69AR cells + 2 uM doxorubicin, measured here: viability with 2 uM doxorubicin, stronger effect = lower value
[17] = H69AR cells, compound alone cytotoxicity

Chain of Receptor tyrosine-protein kinase erbB-2 (Homo sapiens) (P04626 whole entry, looked up): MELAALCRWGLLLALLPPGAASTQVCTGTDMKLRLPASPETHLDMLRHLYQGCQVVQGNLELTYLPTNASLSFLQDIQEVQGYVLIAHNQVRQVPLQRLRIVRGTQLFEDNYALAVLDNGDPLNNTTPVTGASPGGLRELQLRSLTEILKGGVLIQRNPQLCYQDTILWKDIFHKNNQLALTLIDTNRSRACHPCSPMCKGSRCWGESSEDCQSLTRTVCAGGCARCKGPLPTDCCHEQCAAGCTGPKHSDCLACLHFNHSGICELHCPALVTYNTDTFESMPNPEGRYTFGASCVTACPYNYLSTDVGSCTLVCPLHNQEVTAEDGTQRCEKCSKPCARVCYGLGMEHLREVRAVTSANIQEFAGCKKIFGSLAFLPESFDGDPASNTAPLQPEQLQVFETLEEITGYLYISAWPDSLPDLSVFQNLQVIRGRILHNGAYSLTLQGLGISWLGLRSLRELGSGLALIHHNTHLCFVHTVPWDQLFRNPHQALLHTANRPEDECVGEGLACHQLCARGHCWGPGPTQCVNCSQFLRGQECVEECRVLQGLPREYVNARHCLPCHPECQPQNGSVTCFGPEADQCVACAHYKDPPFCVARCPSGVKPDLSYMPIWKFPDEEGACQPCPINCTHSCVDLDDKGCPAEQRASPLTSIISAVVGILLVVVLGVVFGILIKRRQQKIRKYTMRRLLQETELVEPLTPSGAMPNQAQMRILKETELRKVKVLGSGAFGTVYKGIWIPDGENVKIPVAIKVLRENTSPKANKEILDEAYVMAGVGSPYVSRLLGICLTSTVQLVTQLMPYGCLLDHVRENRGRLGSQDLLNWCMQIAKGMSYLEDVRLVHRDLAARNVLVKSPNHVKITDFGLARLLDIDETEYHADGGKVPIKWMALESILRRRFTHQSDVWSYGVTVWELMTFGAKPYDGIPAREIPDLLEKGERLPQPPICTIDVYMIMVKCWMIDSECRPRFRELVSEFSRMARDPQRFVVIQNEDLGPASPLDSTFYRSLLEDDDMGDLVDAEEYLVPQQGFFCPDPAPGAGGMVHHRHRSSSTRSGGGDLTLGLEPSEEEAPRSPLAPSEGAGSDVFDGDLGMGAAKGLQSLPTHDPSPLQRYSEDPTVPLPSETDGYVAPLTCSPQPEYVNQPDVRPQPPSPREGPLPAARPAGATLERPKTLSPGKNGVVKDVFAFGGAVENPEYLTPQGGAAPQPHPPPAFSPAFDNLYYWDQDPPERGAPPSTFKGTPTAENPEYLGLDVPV

Structure (SMILES) | viability [1] [%] | Her2 level [2] | viability [3] | viability [4] | viability [5] | differential viability (reversal) ([6]; H69AR cells + 2 uM doxorubicin) | viability [6, 16] [%] | viability [6, 17] [%] | inhibition [7] | inhibition [8] | growth inhibition [9] | growth inhibition [10] | viability increase [11] | viability [12] | viability [13] | inhibition [14] | RAM network inhibition [15]
CC(C)C(=O)Nc1ccc(-c2nc3cccnc3o2)cc1 | 93.5 | 82% (inactive) | 93.5% (inactive) | 128% (inactive) | 95.2% (inactive) | -4.14% (inactive) | 99.4 | 95.2 | 1.03% (inactive) | -5.33% (inactive) | -11.7% (inactive) | -2.21% (inactive) | 1.32% (inactive) | 101% (inactive) | 104% (inactive) | 2.22% (inactive) | 1.35% (inactive)
COc1ccc(-n2ncc3c(N4CCC(C)CC4)ncnc32)cc1 | 100 | 106% (inactive) | 100% (inactive) | 56.2% (inactive) | 76.6% (inactive) | 35.3% (inactive) | 41.2 | 76.6 | -4% (inactive) | 3% (inactive) | -1.23% (inactive) | -0.39% (inactive) | -2.39% (inactive) | 101% (inactive) | 93.6% (inactive) | 1.94% (inactive) | 1.63% (inactive)
O=C(NCCC1=CCCCC1)C1CCN(S(=O)(=O)c2cccc3cccnc23)CC1 | 104 | 96% (inactive) | 104% (inactive) | 89% (inactive) | 97% (inactive) | -1.27% (inactive) | 98.2 | 97 | -2.27% (inactive) | -0.82% (inactive) | 6.61% (inactive) | -0.115% (inactive) | 4.13% (inactive) | 93.3% (inactive) | 91.6% (inactive) | 0.885% (inactive) | 1.51% (inactive)
CCN(CC)S(=O)(=O)c1ccc2oc(C(=O)N3CCOCC3)c(C)c2c1 | 79.5 | 101% (inactive) | 79.5% (inactive) | 106% (inactive) | 96.5% (inactive) | -0.525% (inactive) | 97 | 96.5 | 0.67% (inactive) | -4.84% (inactive) | -6.28% (inactive) | -17.5% (inactive) | 0.12% (inactive) | 93.7% (inactive) | 98.8% (inactive) | -0.09% (inactive) | -0.22% (inactive)
CCOc1ccc(N2C(=O)CC(N3CC(C)OC(C)C3)C2=O)cc1 (stereo not given) | 97 | 93% (inactive) | 97% (inactive) | 100% (inactive) | 89.2% (inactive) | -2.21% (inactive) | 91.4 | 89.2 | -3.72% (inactive) | 1.33% (inactive) | -17.2% (inactive) | -10.4% (inactive) | -1.01% (inactive) | 105% (inactive) | 98.8% (inactive) | 1.47% (inactive) | 2.33% (inactive)
CCN1CCN(Cc2nc3c(c(=O)n(C)c(=O)n3C)n2CC(=O)c2ccccc2)CC1 | 100 | 108% (inactive) | 100% (inactive) | 95.5% (inactive) | 98.5% (inactive) | 2.67% (inactive) | 95.8 | 98.5 | -4.13% (inactive) | -0.33% (inactive) | 5% (inactive) | -14% (inactive) | -1.56% (inactive) | 100% (inactive) | 105% (inactive) | 1.33% (inactive) | 3.98% (inactive)
Cc1cc2ncc(-c3ccc(Cl)cc3)c(N)n2n1 | 83 | 114% (inactive) | 83% (inactive) | 69.6% (inactive) | 82.7% (inactive) | -0.45% (inactive) | 83.1 | 82.7 | -4.93% (inactive) | -0.5% (inactive) | -12.6% (inactive) | -0.665% (inactive) | -4.85% (inactive) | 88% (inactive) | 85.4% (inactive) | 1.27% (inactive) | 1.2% (inactive)
NC(=O)CN1C(=O)C(O)(CC(=O)c2ccccc2O)c2ccccc21 (stereo not given) | 92.5 | 95.5% (inactive) | 92.5% (inactive) | 92.1% (inactive) | 91.8% (inactive) | -5.2% (inactive) | 97 | 91.8 | -2.67% (inactive) | -1.17% (inactive) | 1.61% (inactive) | -10.4% (inactive) | -2.93% (inactive) | 94.8% (inactive) | 93.9% (inactive) | 1.52% (inactive) | 2.98% (inactive)
COc1ccc(CN2C(=O)CN=C2Nc2ccc(C)cc2C)cc1 | 85 | 91% (inactive) | 85% (inactive) | 103% (inactive) | 84.9% (inactive) | 7.04% (inactive) | 77.8 | 84.9 | -3.82% (inactive) | -0.73% (inactive) | -7.07% (inactive) | -12.2% (inactive) | -1.49% (inactive) | 101% (inactive) | 89.4% (inactive) | 3.82% (inactive) | 5.11% (inactive)
NC(=O)c1cccc2c1C(=O)N(C1CCCCC1)C2 | 109 | 99.5% (inactive) | 109% (inactive) | 76% (inactive) | 88.9% (inactive) | -2.49% (inactive) | 91.4 | 88.9 | -0.77% (inactive) | -1.33% (inactive) | -7.48% (inactive) | -4.63% (inactive) | -0.58% (inactive) | 101% (inactive) | 95.3% (inactive) | 0.59% (inactive) | 3.36% (inactive)
Cc1ccc2oc(=O)c3cnn(CC(=O)N4CCCc5ccccc54)c3c2c1 | 100 | 98.5% (inactive) | 100% (inactive) | 89.8% (inactive) | 74.8% (inactive) | 13.9% (inactive) | 60.9 | 74.8 | -2.67% (inactive) | -0.82% (inactive) | -12.4% (inactive) | -5.59% (inactive) | -3.17% (inactive) | 91.3% (inactive) | 82.3% (inactive) | 3.85% (inactive) | 6.86% (inactive)
CCOc1cccc(C(=O)N2CCCCC2c2cccnc2)c1 (stereo not given) | 98.5 | 96.5% (inactive) | 98.5% (inactive) | 101% (inactive) | 110% (inactive) | 10.3% (inactive) | 99.6 | 110 | -0.93% (inactive) | -1.13% (inactive) | -4.46% (inactive) | -2.66% (inactive) | -1.99% (inactive) | 101% (inactive) | 95.2% (inactive) | 0.635% (inactive) | 1.95% (inactive)
N#CC(C(=O)Nc1ccccc1)=C1CCCCC1 | 99 | 89.5% (inactive) | 99% (inactive) | 85.5% (inactive) | 109% (inactive) | 14.8% (inactive) | 94.2 | 109 | -4.67% (inactive) | -3.55% (inactive) | -25.1% (inactive) | -18.8% (inactive) | 1.71% (inactive) | 91.2% (inactive) | 102% (inactive) | 1.52% (inactive) | 4.92% (inactive)
CCN1CCN(C(=O)c2oc(=O)c3ccccc3c2-c2ccc(C)cc2)CC1 | 96 | 102% (inactive) | 96% (inactive) | 98.6% (inactive) | 96.4% (inactive) | -4.83% (inactive) | 101 | 96.4 | -3.07% (inactive) | 5.9% (inactive) | -1.38% (inactive) | -6.39% (inactive) | -3.04% (inactive) | 91.9% (inactive) | 90.5% (inactive) | 2.07% (inactive) | 1.85% (inactive)
COc1ccc(NC(=O)CN(c2ccc(C(C)C)cc2)S(=O)(=O)c2c(C)noc2C)cc1OC | 90.5 | 99% (inactive) | 90.5% (inactive) | 58.7% (inactive) | 84.9% (inactive) | -6.37% (inactive) | 91.3 | 84.9 | 1.41% (inactive) | -2.17% (inactive) | -14.5% (inactive) | -5.8% (inactive) | -3.99% (inactive) | 94.5% (inactive) | 90.8% (inactive) | 3.67% (inactive) | 3.37% (inactive)
COc1cc(NC(=O)C2CCCN2S(=O)(=O)c2cccc3cccnc23)cc(OC)c1OC (stereo not given) | 72 | 81% (inactive) | 72% (inactive) | 87.6% (inactive) | 82.2% (inactive) | -6.16% (inactive) | 88.3 | 82.2 | -1.67% (inactive) | 1.5% (inactive) | 0.6% (inactive) | -10.7% (inactive) | -5.34% (inactive) | 79.4% (inactive) | 79.4% (inactive) | 0.905% (inactive) | 2.32% (inactive)
Cc1cc(NC(=O)COc2cccc(C)c2C)no1 | 96 | 102% (inactive) | 96% (inactive) | 94.2% (inactive) | 108% (inactive) | 15.6% (inactive) | 92.5 | 108 | -0.53% (inactive) | -4.26% (inactive) | -0.27% (inactive) | 6.53% (inactive) | 3.52% (inactive) | 102% (inactive) | 105% (inactive) | 2.08% (inactive) | 2.68% (inactive)
COc1cccc(C2=NOC(C(=O)Nc3cc(C)nn3-c3ccccc3)C2)c1OC (stereo not given) | 93 | 91% (inactive) | 93% (inactive) | 68.7% (inactive) | 28.6% (active) | -43.9% (inactive) | 72.5 | 28.6 | 2.31% (inactive) | -1.83% (inactive) | 1.31% (inactive) | 12% (inactive) | -5.04% (inactive) | 68.3% (inactive) | 60.2% (inactive) | 2.12% (inactive) | -0.06% (inactive)
CC(C)NC(=O)c1ccc2c(c1)nnn2C | 94 | 84% (inactive) | 94% (inactive) | 87.6% (inactive) | 99.4% (inactive) | 0.56% (inactive) | 98.8 | 99.4 | -4.05% (inactive) | -4.92% (inactive) | -7.61% (inactive) | -12.3% (inactive) | 0.39% (inactive) | 106% (inactive) | 105% (inactive) | 2% (inactive) | 1.32% (inactive)
COC(=O)CCCCCc1ccc(C(C)=O)s1 | 86.5 | 84.5% (inactive) | 86.5% (inactive) | 105% (inactive) | 100% (inactive) | 13.6% (inactive) | 86.5 | 100 | -1.33% (inactive) | -1.61% (inactive) | -3.98% (inactive) | -1.53% (inactive) | 0.73% (inactive) | 96.7% (inactive) | 95% (inactive) | 0.02% (inactive) | 3.12% (inactive)
